Source: PubChem BioAssay (several laboratories)
S1P3 antagonist: S1P3 receptor antagonists, primary screen, cell-based. 170,000 compounds, 0.27% hits. inhibition, % at 4.98 µM. CHO S1P3 NFAT-BLA reporter, FRET fluorescence, antagonist mode. AID 485, 2006. Sphingosine 1-phosphate receptor 3 (Homo sapiens), Q99500;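 active means inhibition above the plate cutoff, the mean inhibition of test wells on that plate plus 3 SD, cut at about 28% in these data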;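 further: cells challenged with S1P at its EC80 of 0.8 µM; blue over green emission ratio from cleaved BLA substrate after 4 h stimulation; 0% = S1P-stimulated wells and 100% = unstimulated DMSO-only wells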
Target sequence (Q99500 whole entry, looked up): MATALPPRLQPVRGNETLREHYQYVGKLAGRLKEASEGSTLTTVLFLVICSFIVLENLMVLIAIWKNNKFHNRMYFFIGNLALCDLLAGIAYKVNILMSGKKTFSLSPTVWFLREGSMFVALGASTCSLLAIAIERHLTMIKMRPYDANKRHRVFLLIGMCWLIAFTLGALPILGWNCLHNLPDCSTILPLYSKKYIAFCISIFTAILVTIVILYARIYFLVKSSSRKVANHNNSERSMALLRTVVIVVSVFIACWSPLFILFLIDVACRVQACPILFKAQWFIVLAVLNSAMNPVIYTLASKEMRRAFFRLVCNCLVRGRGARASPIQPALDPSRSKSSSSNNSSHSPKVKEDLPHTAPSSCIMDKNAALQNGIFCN
Cl transport mod: KCC2 cotransporter modulators, thallium flux, primary screen, cell-based, HEK293 KCC2, FluoZin-2 fluorescence, MLSMR; Solute carrier family 12 member 5 (Homo sapiens), Q9H2X9; AID 1456, 2008; KCC2 cells, thallium flux FluoZin-2 fluorescence; B-score of Tl+ flux slope (higher = more flux/activation; lower = inhibition) at 10 µM; 190,000 compounds, 2.2% hits;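 active means thallium flux slope and its plate-corrected score both differing from the plate sample mean at a set confidence after two filtering rounds, in either direction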;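 further: slope of fluorescence scaled to starting intensity during 10 to 20 s after thallium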
EP2 antag: human EP2 receptor antagonists, primary screen, TR-FRET cAMP, C6 glioma cells | Prostaglandin E2 receptor EP2 subtype (Homo sapiens), P43116 | C6 glioma cells expressing human EP2; cells stimulated with saturating PGE2 | inhibition, % at 25 µM | 260,000 compounds, 0.52% hits | AID 1422, 2008;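 active means percent inhibition above 40 after rounding to a whole number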;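 further: rat C6 glioma host cells with rolipram phosphodiesterase inhibitor present; the protocol text gives 20 µM as final concentration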
Target sequence (P43116 whole entry, looked up): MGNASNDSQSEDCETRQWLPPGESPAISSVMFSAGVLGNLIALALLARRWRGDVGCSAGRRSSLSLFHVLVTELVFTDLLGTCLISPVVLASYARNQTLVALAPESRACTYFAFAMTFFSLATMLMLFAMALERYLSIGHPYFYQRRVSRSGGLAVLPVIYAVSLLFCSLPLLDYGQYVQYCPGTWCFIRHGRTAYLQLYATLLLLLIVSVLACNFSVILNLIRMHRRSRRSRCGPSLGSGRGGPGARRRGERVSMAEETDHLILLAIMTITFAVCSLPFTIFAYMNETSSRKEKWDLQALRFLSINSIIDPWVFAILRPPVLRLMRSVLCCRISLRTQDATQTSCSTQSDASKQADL
EP2 modulator: EP2 receptor modulators, cAMP readout, primary screen, cell-based, HTRF cAMP, PGE2 stimulation; EP2-expressing cells, cAMP HTRF FRET, PGE2 co-stimulation; induction, % at 25 µM; 260,000 compounds, 0.83% hits; AID 940, 2007;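 active means compounds whose cAMP rise, as percent of the full-agonist control response, exceeds 60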;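 further: rat C6 glioma line stably carrying human EP2 under a CMV promoter; the protocol text gives 20 µM as final concentration; 100% = response of wells given 1 µM PGE2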
KCC2 secondary: KCC2 modulators in sodium-free buffer, confirmation, cell-based, HEK293 KCC2, thallium flux, secondary assay; shares compounds with Cl transport mod; FluoZin2 fluorescence; hits give high values; normalised thallium flux (F/F0 slope) at 10 µM; 3,700 compounds, 15% hits;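 active means thallium flux slope above the same plate's solvent-only control mean plus 3 SD; inconclusive means the two replicate wells disagree; inactive means no significant difference from solvent-only control wells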
KCC2 bumet counter: thallium flux persisting under bumetanide in KCC2 cells, confirmation, counter-screen for KCC2 modulator project, cell-based, HEK293 KCC2, FluoZin2, secondary assay 3 | AID 1714, 2009 | shares compounds with Cl transport mod | 3,700 compounds, 49% hits | HEK293-KCC2 + bumetanide/ouabain; hits give high values | normalized thallium flux at 10 µM;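 active means thallium entry rate above the same plate's blocked-transporter control wells by more than 3 SD; inconclusive means the two repeat wells disagree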;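 further: raw slope of fluorescence over initial fluorescence between 10 and 20 s after thallium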
KCC2 secondary2: KCC2 modulators without ouabain present, confirmation, cell-based, HEK293 KCC2, thallium flux, FluoZin2, secondary assay 2 | shares compounds with Cl transport mod | thallium flux FluoZin2 fluorescence; actives lie on both sides; F/F0 rise rate, 10–20 s post-thallium | normalized thallium flux at 10 µM | 3,700 compounds, 23% hits;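 active means thallium flux slope more than 3 SD above or below the plate's solvent-only control mean, mostly below; inconclusive means the two repeat wells disagreed; inactive means no significant shift from solvent-only controls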;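 further: raw slope with 0.1% DMSO as baseline and bumetanide as block control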
HEK counter1: thallium flux modulation in parental HEK cells, confirmation, counter-screen for KCC2 modulator project, cell-based, counterscreen 1; thallium flux rate (normalised fluorescence) at 10 µM; HEK293 parental cells, thallium flux FluoZin2, ouabain; baseline-ratio fluorescence slope, 10–20 s after thallium; shares compounds with Cl transport mod; 3,700 compounds, 46% hits;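 active means thallium flux rate significantly above the same plate's solvent-only control wells, beyond their mean plus 3 SD; inconclusive means the two replicate wells gave conflicting results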
KCC2 ouabain: KCC2 inhibitors and activators, ouabain retest, confirmation, HEK-KCC2 cells. shares compounds with Cl transport mod. HEK293-KCC2, thallium flux FluoZin2 fluorescence; bidirectional: low = inhibitor, high = activator. raw Tl+ flux slope (below DMSO = inhibition, above = activation) at 10 µM. 3,700 compounds, 48% hits;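 active means thallium flux slope beyond 3 SD from same-plate DMSO control mean in most replicates, usually higher, sometimes lower; inconclusive means repeat tests gave conflicting results; inactive means no significant difference from controls in most replicates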;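 further: slope of initial-normalized fluorescence between seconds 10 and 20 after thallium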
HEK293 Tl flux2: native HEK Tl+ uptake effects, second counter-screen – HEK cells, counterscreen 2, counter-screen for KCC2 modulator project, confirmation | thallium flux slope at 10 µM | AID 1718, 2009 | HEK293 parental, thallium flux FluoZin-2 fluorescence slope | 3,700 compounds, 33% hits | shares compounds with Cl transport mod;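 active means thallium flux slope above the same plate's solvent-control mean plus 3 SD in both duplicate wells; inconclusive means duplicate wells that disagreed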;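 further: run without ouabain in cells lacking the KCC2 cotransporter; slope of fluorescence scaled to its starting value between 10 and 20 s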
* marks the source's active call; other numbers are inactive results; ? = inconclusive; · = no result shown. Sampled rows, rich in hits. Any-hit rate of the full collection: about 3.1%.

SMILES	S1P3 antagonist	Cl transport mod	EP2 antag	EP2 modulator	KCC2 secondary	KCC2 bumet counter	KCC2 secondary2	HEK counter1	KCC2 ouabain	HEK293 Tl flux2
COCc1nnc(NC(=O)COc2ccc(C(C)C)cc2)s1	·	·	19.1	-12.8	·	·	·	·	·	·
Cc1ccc(NC(=S)NNC(=O)c2ccccc2OC(F)F)cc1	·	8.35*	·	-18.0	0.0115	0.0219*	0.0332	0.0182*	0.028*	0.0133*
C/C(=N/NC(=O)CNC(=O)CCc1ccccc1)c1ccc(Cl)cc1	-9.0	0.186	4.8	2.3	·	·	·	·	·	·
O=C1CSC(c2cccs2)N1c1ccccc1 (configuration not stated)	4.3	0.497	8.3	42.7	·	·	·	·	·	·
Cc1c(Br)c([N+](=O)[O-])nn1CCCC(=O)N1CCN(c2ccccc2)CC1	-4.0	-0.0993	12.1	-17.7	·	·	·	·	·	·
O=S(=O)(Nc1cccc2ncccc12)c1cccs1	3.6	28.5*	0.9	2.3	0.0248*	0.0693*	0.037*	0.0272*	0.0479*	0.0186*
O=[N+]([O-])c1cc(/C=N/n2c(-c3cccnc3)n[nH]c2=S)ccc1Cl	-18.2	8.07*	8.5	-45.4	0.00633	0.0766*	0.0332	?	?	?
Cc1cnc(NC(=O)c2c(O)c3cccc4c3n(c2=O)CCC4)s1	-8.8	-0.594	7.7	2.0	·	·	·	·	·	·
COCCCn1c(SCC(=O)Nc2nnc(C)s2)nnc1-c1ccoc1C	1.1	·	7.7	9.2	0.0073	0.00504	0.0345	0.00811	0.0191	0.0115
COc1nccnc1NS(=O)(=O)c1ccc(NC(=S)NC(=O)c2ccc(F)c(F)c2)cc1	-3.7	1.25	7.3	-9.1	·	·	·	·	·	·
Cn1cnnc1Sc1ccc(/C=C/C(=O)c2ccc(O)cc2)cc1[N+](=O)[O-]	4.2	-0.0268	7.0	-51.8	·	·	·	·	·	·
C=C(C)COc1ccc(-c2[nH]ncc2-c2ccccc2)c(O)c1	·	-4.45*	29.2	-32.0	0.0105	?	0.0354	0.00732	0.0231	0.0104
CCC(C(=O)N1CCC(C(=O)c2nccs2)CC1)c1ccccc1 (configuration not stated)	·	·	·	-27.2	·	·	·	·	·	·
C/C(=N\NC(=S)Nc1c(C)cccc1C)c1ccc(O)cc1	-7.5	0.0696	12.5	-23.3	·	·	·	·	·	·
O=C(O)c1ccc(/C=N/n2cc(-c3ccccc3)[nH]c2=S)cc1	-11.3	1.11	6.9	-34.8	·	·	·	·	·	·
CCn1c(=O)c2c(n3c(=S)[nH]nc13)-c1ccccc1CC21CCCCC1	-17.8	65.1*	7.1	-44.6	0.00721	0.0698*	?	0.0597*	0.0593*	0.0345*
NC(=O)CSc1nnc(-c2ccccc2)n1N	·	·	12.1	0.5	·	·	·	·	·	·
O=S(=O)(c1ccc(Cl)cc1)N(CCCN1CCOCC1)Cc1cccs1	-4.9	·	7.7	31.4	0.0169	0.00417	0.029	?	0.015	0.00991
COc1ccc(C2(O)CCN(CC(=O)Nc3ccc4c(c3)OCO4)CC2)cc1	·	·	2.3	-30.4	·	·	·	·	·	·
C/C(=C\CO)CC[C@H](C)CCC[C@H](C)CCCC(C)C	·	·	12.6	13.6	·	·	·	·	·	·
CN(C)c1ccc(/C=C/c2ccc3c4ccccc4ccc3[n+]2-c2ccccc2)cc1	55.2*	-3.18*	18.5	-49.9	0.00497	0.00409	0.0239*	?	0.014*	0.0105
CCOc1cccc(NC(=O)C2CCCN(c3nc(C)cc(C)n3)C2)c1 (configuration not stated)	·	·	3.5	-28.7	·	·	·	·	·	·
Cn1c(=O)[nH]c(=O)c2[nH]c(NCCO)nc21	·	·	12.2	-8.7	·	·	·	·	·	·
CC(C)(C)NC(=O)C(c1cccs1)N(CC1CCCO1)C(=O)c1ccc(-c2ccccc2)[nH]1 (configuration not stated)	4.7	-6.61*	14.0	21.3	0.00875	0.00664	0.0221*	0.00553	0.0105*	0.00912
O=C(O)c1cccnc1Nc1ccccc1N1CCOCC1	·	·	12.4	-0.1	·	·	·	·	·	·
SMILES	S1P3 antagonist	Cl transport mod	EP2 antag	EP2 modulator	KCC2 secondary	KCC2 bumet counter	KCC2 secondary2	HEK counter1	KCC2 ouabain	HEK293 Tl flux2
CCOc1cc2c(cc1CN[C@@H]1CCC(=O)N[C@H]1c1cc(F)cc(F)c1)OCO2	·	·	6.3	-9.7	·	·	·	·	·	·
O=C(CCCCCCN1C(=O)c2ccccc2C1=O)NC1CCCCC1	·	-0.557	19.9	-15.7	·	·	·	·	·	·
CCOc1ccc(NC2c3ccccc3C(=O)N2Cc2ccco2)cc1 (configuration not stated)	6.9	-4.2*	7.2	6.2	0.00708	0.00546	0.028	0.00505*	0.0156*	0.0086
CC(C)C1(C(C)C)OC(=O)c2ccccc21	-14.6	-0.139	6.8	26.4	·	·	·	·	·	·
O=C(COc1ccccc1)NNC(=S)NC(=O)c1ccccc1	-3.3	18.2*	9.2	-7.6	0.00701	0.0452*	0.05*	0.0387*	0.0431*	0.0411*
CCCn1c(C)cc(/C=C(\C#N)C(=O)OCC(=O)NC(=O)NCC)c1C	·	0.102	8.3	-0.7	·	·	·	·	·	·
Cc1sc2ncnc(SCC#N)c2c1C	12.6	4.5*	22.6	48.8	0.00608	0.0158*	0.0319	0.00988*	?	?
CC(C)C(=O)N1N=C2CCCCC2C1(O)C(F)(F)F (configuration not stated)	5.1	-0.33	6.1	22.1	·	·	·	·	·	·
O=C(CN1CCC(C(=O)c2ccccc2)CC1)Nc1ccccc1Br	·	·	8.4	-8.7	·	·	·	·	·	·
CCOCCCNC(=O)c1ccc(-n2c(=S)[nH]c3ccccc3c2=O)cc1	-6.5	10.5*	4.1	-13.5	?	0.0149*	0.0309	0.00928*	?	0.0103*
